Measurements reported in PubChem BioAssay AID2014 (Sanford-Burnham Center for Chemical Genomics, 2009).
Out of some 290,000 compounds screened, about 3,000 (1%) were called active. The rule behind the calls is not given here. This excerpt belongs to a sample that is enriched for actives.

Target: Polyadenylate-binding protein 1 (Homo sapiens) (UniProt P11940)
Test: PABP poly(A) RNA binding inhibitors, primary screen, biochemical, fluorescence polarization, uHTS (AID 2014);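 note: calls also rest on retests at 20 µM and on dose response follow-up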
Settings: stronger effect = higher value

Sequence of Polyadenylate-binding protein 1 (Homo sapiens) (P11940 whole entry, looked up): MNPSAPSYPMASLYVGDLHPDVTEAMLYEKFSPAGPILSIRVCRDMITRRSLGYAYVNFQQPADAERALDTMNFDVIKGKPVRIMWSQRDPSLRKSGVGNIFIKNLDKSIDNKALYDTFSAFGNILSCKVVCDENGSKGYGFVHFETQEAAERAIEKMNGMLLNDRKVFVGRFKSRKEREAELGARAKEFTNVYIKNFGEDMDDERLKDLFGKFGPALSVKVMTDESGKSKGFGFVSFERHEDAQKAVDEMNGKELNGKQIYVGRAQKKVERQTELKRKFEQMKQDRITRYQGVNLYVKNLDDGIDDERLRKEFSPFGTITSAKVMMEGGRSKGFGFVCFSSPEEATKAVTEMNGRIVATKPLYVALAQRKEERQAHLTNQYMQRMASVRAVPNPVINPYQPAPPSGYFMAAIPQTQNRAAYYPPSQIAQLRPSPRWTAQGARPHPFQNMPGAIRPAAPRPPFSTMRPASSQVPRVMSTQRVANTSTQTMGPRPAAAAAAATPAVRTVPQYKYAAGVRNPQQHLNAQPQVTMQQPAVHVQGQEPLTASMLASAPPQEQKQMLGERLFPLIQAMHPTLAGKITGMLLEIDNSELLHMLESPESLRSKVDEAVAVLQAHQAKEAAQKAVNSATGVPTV

Compound	inhibition (at 35 µM)	inhibition (confirmation repeats, at 20 µM) [%]
COc1ccc(C(C)=O)cc1CSc1nc2nc(C)cc(C)n2n1	-7.3% (inactive)	
CS(=O)(=O)N1CCN=C1SCc1ccc(F)cc1	0.3% (inactive)	
CCOCCc1nn2c(=O)cc(CSCC(=O)Nc3cccc(C)c3C)nc2s1	8.3% (inactive)	
O=C(CSc1ncn[nH]1)N/N=C/c1ccc(F)cc1	-7.9% (inactive)	
CCCc1ccc(OCCNC(=O)c2ccccc2Br)cc1	1.2% (inactive)	
CC(/C=N/NC(=O)c1ccncc1)=C\c1ccco1	14.8% (inactive)	
CC1CCCN(S(=O)(=O)c2ccc(-c3ccc(=O)[nH]n3)o2)C1 (stereo unspecified)	3.3% (inactive)	
O=C(N/N=C/c1ccc([N+](=O)[O-])o1)c1cccc(S(=O)(=O)N2CCOCC2)c1	-5% (inactive)	12.9
CCOc1cc(/C=N/Nc2cc(C)nc3ccc(C)cc23)ccc1O	-6.9% (inactive)	
CCN(CC)c1ccc(/C=N/Nc2nc(C)cc(=O)[nH]2)cc1	-2.5% (inactive)	
CC1CCN(C(=O)c2ccc3c(=O)n4c(nc3c2)CCCCC4)CC1	3.8% (inactive)	
COc1ccc([N+](=O)[O-])cc1N(CC(=O)Nc1ccccc1C(=O)N1CCOCC1)S(C)(=O)=O	-5.6% (inactive)	
CN(C)CCN(C(=O)C1CCCCC1)c1nc2cc3c(cc2s1)OCO3	11% (inactive)	
O=C(NCCN1CCOCC1)c1ccc(/C=C2\Sc3ccccc3N(Cc3ccc(F)cc3)C2=O)cc1	-1.5% (inactive)	
Cc1ccc(C(=O)NCC(=O)NCc2cc(=O)n(C)c(=O)n2C)cc1	1.4% (inactive)	
O=C1CCC(C(=O)N2CCCCO2)CN1Cc1cccc(C(F)(F)F)c1 (stereo unspecified)	4.6% (inactive)	
Cc1nn(Cc2ccccc2)c2c1C(c1ccccc1)C(C#N)=C(N)O2 (stereo unspecified)	5.6% (inactive)	
Cc1cccc(-c2c(NC(=O)c3ccco3)oc3ccc(Cl)cc3c2=O)c1	-6.1% (inactive)	
Cc1cc2ccccn2c1C(=O)c1cccc(F)c1	2.5% (inactive)	
Cc1cc(/C=C2\SC(=Nc3ccc(N4CCOCC4)cc3)N(C)C2=O)c(C)n1-c1cccnc1	0.7% (inactive)	
Cc1cccc(OCC(=O)NC2CC(C)(C)NC(C)(C)C2)c1	6.7% (inactive)	
CCOC(=O)CNC(=O)CSc1ncccc1-c1nc2ccccc2[nH]1	0.2% (inactive)	
O=C(/C=C/c1ccc([N+](=O)[O-])o1)NNC(=O)c1ccc(F)cc1	8.2% (inactive)	
N/C(=N\OS(=O)(=O)c1cccc([N+](=O)[O-])c1)c1ccncc1	-9.3% (active)	74.6

Compound	inhibition (at 35 µM)	inhibition (confirmation repeats, at 20 µM) [%]
COc1ccc(CNC(=O)C(Cc2ccccc2)n2cccc2)cc1 (stereo unspecified)	9.5% (inactive)	
COc1ccc(C)cc1-n1nnnc1SCC(=O)c1cc(C)n(Cc2ccco2)c1C	51.1% (active)	
CCCc1nc2c(c(=O)c3ccccc3n2C)c(=O)n1-c1cc(C)cc(C)c1	4.7% (inactive)	
COc1ccc(-c2cc(C(=O)N(C)Cc3ccc(OC)c(OC)c3OC)c3ccccc3n2)cc1OC	48% (inactive)	
COc1ccc(NC(=O)NN2CCN(C)CC2)c(OC)c1	-2.5% (inactive)	
Cn1c(N)cc(-c2ccc(F)cc2)c(C#N)c1=O	59.1% (active)	69.9
CSc1nnc(SCc2nc3sc(C(=O)O)c(C)c3c(=O)[nH]2)s1	52.9% (active)	
C/C(=N\Nc1nncc2ccccc12)c1ccc(Cl)c([N+](=O)[O-])c1	2% (inactive)	
O=C(COc1ccc(/C=N/NC(=O)c2ccc(O)cc2)cc1)Nc1ccc([N+](=O)[O-])cc1	94.5% (active)	77.2
COc1cc(/C=C/C(=O)N2CCc3ccccc3C2)cc(OC)c1OC	2.6% (inactive)	
O=C(O)c1ccc(-n2nc(-c3ccccc3)c3ccccc3c2=O)cc1	8.1% (inactive)	
COc1ccc(-c2csc(Cc3nc(O)cs3)n2)cc1	70.4% (active)	52.3
N#CC1=C(N)N(c2ccc(F)cc2)C(=O)C1	97.6% (active)	
Cc1ccccc1-n1cc(CNC(=O)C2CCC(=O)N(C3CC3)C2)cn1 (stereo unspecified)	-10.9% (inactive)	
CCOC(=O)N1CCC(N2Cc3cccc(C(=O)Nc4c(C)cccc4CC)c3C2=O)CC1	-4.1% (inactive)	
COc1cc(/C=C(/NC(=O)c2ccccc2)C(=O)Nc2cccc(O)c2)c([N+](=O)[O-])cc1OC	-0.9% (inactive)	
CCN(C(=O)CSc1nnc(-c2ccncc2)o1)c1ccccc1	-2.5% (inactive)	
Cc1ccc(OCC(=O)c2cc(C)n(Cc3ccco3)c2C)c([N+](=O)[O-])n1	40.8% (inactive)	34.4
CC(C)[C@H](NC(=O)N1CC(=O)Nc2ccccc21)C(=O)N[C@@H](Cc1c[nH]c2ccccc12)C(=O)O	-3.1% (inactive)	
COc1ccc(S(=O)(=O)Nc2ccc(F)cc2)c(C)c1C	-4.6% (inactive)	
Cc1ccc(CCCOC(=O)C[N+]2(C)CCCCC2)cc1	50.6% (active)	
O=c1[nH]c(=S)[nH]c2[nH]c(=S)[nH]c12	91.1% (active)	
O=C(Cc1ccccc1F)NC1CCSc2ccccc21 (stereo unspecified)	0.4% (inactive)	
NC(=O)c1c(NC(=O)CSc2nnc(-c3ccco3)n2N)sc2c1CCCC2	43.3% (active)	90.6

Compound	inhibition (at 35 µM)	inhibition (confirmation repeats, at 20 µM) [%]
CN1/C(=c2/s/c(=C3/C(=O)N(c4ccccc4)NC3=Nc3ccccc3)n(C)c2=O)C(C)(C)c2ccccc21	79.2% (active)	
CC(C)Cc1nnc(NC(=O)CCc2ccccc2)s1	-7.4% (inactive)	
COc1ccc(CN2CCCC(CNC(=O)c3ccc(F)cc3)C2)cc1OC (stereo unspecified)	79.6% (active)	74.7
COc1ccc(NS(=O)(=O)c2cc(NC(=O)C3CCCCC3)ccc2N2CCOCC2)cc1	67.6% (active)	92.5
Nc1nnn(CC(=O)N/N=C/c2ccc(O)cc2)n1	15.3% (inactive)	
Cc1ccc(/C=C/C(=O)Nc2cc(S(=O)(=O)N3CCCCCC3)ccc2OCC(F)(F)F)o1	-0.3% (inactive)	
O=C(COc1ccc([N+](=O)[O-])cc1)Nc1ccc(N2CCCC2)cc1	7% (inactive)	
O=C(C[n+]1ccccc1)N/N=C/c1ccc(O)cc1	-10% (inactive)	
O=C(NCC(=O)N1CCN(c2ncc(C(F)(F)F)cc2Cl)CC1)c1ccc(Br)o1	3.4% (inactive)	
COc1cccc(CNc2ncc(-c3ccccc3)n2C)c1	-1.9% (inactive)	
c1ccc(CSc2nnc(-c3ccco3)c(-c3ccco3)n2)cc1	74.8% (active)	
NC(=O)c1c(NC(=O)CSc2nc(N)cc(=O)[nH]2)sc2c1CCCC2	9.6% (inactive)	
CCOC(=O)c1c(S(=O)(=O)Nc2ccc(CN3CCC(C)CC3)cc2)c(C)n(C)c1C	-2.2% (inactive)	
CC1=C(C(=O)OCC2CCCCC2)C(c2ccc(F)cc2)NC(=O)N1 (stereo unspecified)	0.3% (inactive)	
COc1cc2c(cc1O)[C@H](Cc1ccc(Oc3cc(C[C@@H]4NCCc5cc(OC)c(O)cc54)ccc3O)cc1)NCC2	0.1% (active)	91.3
Cc1cc(NC(=O)CN2CCCC(C)C2)n(-c2nc3ccccc3s2)n1 (stereo unspecified)	5.3% (inactive)	
CCN(CCCNC(=O)c1ccc2c(c1)NC(=O)CN2C)c1cccc(C)c1	0.9% (inactive)	
COC(=O)c1ccc(N2CCOCC2)c(NC(=O)c2ccc3c(c2)OCCO3)c1	4.7% (inactive)	
CC1(C)Oc2ccc3ccc(=O)oc3c2/C(=N/O)C1=O	-7% (inactive)	
CC1CN(C(=S)Nc2ccc(S(N)(=O)=O)cc2)CC(C)O1 (stereo unspecified)	-12.5% (inactive)	
O=C(CCNS(=O)(=O)c1cccs1)N1CCN(c2ccc(F)cc2)CC1	2.5% (inactive)	
CN(C)S(=O)(=O)c1cccc(-c2nn(-c3ccccc3)cc2/C=C2\SC(=S)N(CC(=O)O)C2=O)c1	38.3% (inactive)	
CC(C)Nc1ccc(-n2nc3ccccc3[n+]2[O-])cc1	1% (inactive)	
COc1ccc(OC)c(Nc2nc(-c3ccc(O)c(O)c3)cs2)c1	88.7% (active)	

Compound	inhibition (at 35 µM)	inhibition (confirmation repeats, at 20 µM) [%]
COc1cc(C(=O)N2CCN(C3CCC(C)CC3)CC2)cc(OC)c1OC (stereo unspecified)	7.5% (inactive)	
COc1ccc(Cl)cc1NC(=O)CCS(=O)(=O)c1ccc(Br)cc1	54.8% (active)	
O=C(NCCCNCc1ccccc1)c1ccc(/C=N/O)nc1	-3.1% (inactive)	
Cc1cccc(NC(=O)c2sc3nc(N4CCOCC4)c4c(c3c2N)CCCC4)c1	4.1% (inactive)	
CN1/C(=C\C(=O)c2cccnc2Cl)C(C)(C)c2ccccc21	-4.7% (inactive)	
CC(=O)NS(=O)(=O)c1ccc2c(c1)Cc1cc(S(=O)(=O)NC(C)=O)ccc1-2	6% (inactive)	
Cc1ccsc1-c1cc(C(=O)O)c2c(ccc3ccccc32)n1	20.2% (inactive)	
O=C(NC(Cc1ccc(O)cc1)C(=O)O)/C(=C/c1ccccc1)NC(=O)c1ccccc1 (stereo unspecified)	2.8% (inactive)	
COc1cccc(CC(=O)Nc2nc(-c3ccc(OC)c(OC)c3)cs2)c1	3.9% (inactive)	
CCOc1ccccc1NC(=O)Cc1cccs1	4.2% (inactive)	
COc1cc(CO)ccc1OCC(=O)Nc1cccc2ccccc12	-6.9% (inactive)	
NC(=O)c1c(NC(=O)c2ccccc2)sc2c1CCCC2	3.6% (inactive)	
NC(=O)c1sc2nc3c(c(-c4ccccc4)c2c1N)CCC3	-3.5% (inactive)	
C=CCNC(=S)/N=c1/ccccn1Cc1ccccc1	12.9% (inactive)	
CC(C)c1ccc(S(=O)(=O)N2CCC3(CC2)OCCO3)cc1	-6.1% (inactive)	
O=C(Nc1ncc2c(n1)-c1ccccc1OC2)c1ccc(Cl)cc1	4.5% (inactive)	
O=[N+]([O-])c1cc(Cl)cc(/C=N/NC(=S)Nc2cc(S(=O)(=O)N3CCOCC3)ccc2Cl)c1O	70.2% (active)	
COc1ccccc1C1CCN(c2ccc([N+](=O)[O-])cn2)CC1	3.2% (inactive)	
CCN(CC(=O)NCc1ccco1)S(=O)(=O)c1ccc(F)cc1	-5.2% (inactive)	
COc1cccc(C(=O)N/N=C(\C)c2cccc(NC(=O)c3ccc(F)cc3)c2)c1OC	-0.8% (inactive)	
CCN(CC)c1ccc2oc(=O)c(C)nc2c1	116% (active)	62.7
COc1ccc(N(Cc2ccc(N(C)C)cc2)C(=O)c2ccc(S(C)(=O)=O)cc2)cc1	-1.6% (inactive)	
COC(=O)c1cc(NS(=O)(=O)c2ccc3c(c2)c(=O)n(C)c(=O)n3C)cc(C(=O)OC)c1	3.8% (inactive)	
